Only some compounds are listed: those with a hit (about 7.9% of all), similar ones and a draw of the others.
HT1080 IDH1KD tx: kills HT-1080 cells with IDH1 knockdown; HT-1080 IDH1 knockdown viability, ATP luminescence, 48 h; Potency, µM (doses to about 46.1 µM), usual class: cytotoxic; 360,000 compounds, 2% hits; AID 686971
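After a 2 h attachment period, IDH1KD HT-1080 cells took pin-transferred compound for 48 h at 37 °C; ATP-based luminescence after 10 min room-temperature reagent incubation reported viability.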
KB-3-1 cytotox: KB-3-1 parental cell cytotoxicity | KB-3-1 viability, CellTiter-Glo ATP luminescence, 72 h | Potency, µM (titrated, usually from 46.1 µM), usual class: cytotoxic | 400,000 compounds, 1.4% hits; note: nearly all actives have a fitted effect of over 60% in size
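Cytotoxicity measured as CellTiter-Glo luminescence after 72 h at 37 C. Compound titrations were pinned onto drug-naive KB-3-1 parental adenocarcinoma cells grown in DMEM with 10% FBS, and normalized data fitted to concentration-response curves.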
HT1080-NT tox: kills 2HG-producing HT-1080-NT fibrosarcoma cells | HT-1080-NT fibrosarcoma viability, CellTiter-Glo ATP luminescence, 48 h | Potency, µM (series often up to 46.1 µM), hits mostly cytotoxic | 360,000 compounds, 1.6% hits;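 note: NT is the 2HG producing partner of a matched IDH1 knockdown line; nearly all actives have a fitted effect of over 55% in size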
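Toxicity toward the 2HG-producing NT line was scored as %Activity, normalised to DMSO and no-cell wells, from CellTiter-Glo luminescence after 48 hours' treatment.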
SW480 rereplic: induces DNA re-replication in SW480 colon adenocarcinoma cells; SW480 DNA re-replication, Hoechst DNA content imaging, 48 h; Potency, µM (doses to about 46.1 µM), actives largely listed as activators; 340,000 compounds, 1.8% hits; note: nearly all actives have a fitted effect of over 55% in size
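Readout is total intensity of Hoechst-stained nuclei, excited at 405 nm and collected at 500-530 nm. Compound treatment lasted 48 hr at 37 C in 5% CO2 before staining.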
KB-V1 cytotox: KB-V1 MDR subline cytotoxicity; KB-V1 MDR cells viability, CellTiter-Glo, 72 h; Potency, µM (doses to about 46.1 µM), most hits filed as cytotoxic; 400,000 compounds, 3.4% hits; AID 1347076; note: nearly all actives have a fitted effect of over 60% in size
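Drug-selected KB-V1 cells, grown in DMEM lacking phenol red with 10% FBS, receive compound titrations; after three days at 37 degrees C, surviving cell ATP is quantified by CellTiter-Glo luminescence and responses normalized and curve-fitted.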
MCF10A rerep: inducers of DNA re-replication in MCF 10A breast cells. 350,000 compounds, 2.9% hits. MCF 10A DNA re-replication, Hoechst nuclear intensity, 48 h. Potency, µM (titrated, usually from 46.1 µM), usual class: activators. AID 624296; note: nearly all actives have a fitted effect of over 50% in size
A number is an active result; . = inactive; ? = inconclusive; / = not tested or not shown; [ ] = another dose, or the depositor's remark. Calls come from the whole dose curve; as a rule, active = well fitted curve in the direction sought with a large enough effect; inconclusive = small, poorly fitted or top-dose-only effect, or another doubt; inactive = no such curve, though single readings can be large; an effect the other way counts as inactive or inconclusive.

SMILES	HT1080 IDH1KD tx	KB-3-1 cytotox	HT1080-NT tox	SW480 rereplic	KB-V1 cytotox	MCF10A rerep
CCCOc1ccc2oc(=O)c3c(c2c1)CCCN3C(=O)CN1CCCC(C(=O)OCC)C1 (stereo not given)	.	.	.	.	11.6µM	.
COc1cc(OC)cc(C(=O)NC(=S)NCc2ccco2)c1	?	.	18µM	?	.	.
CC1CC(C)CN(C(=O)Cn2c(SCC(=O)N3CCc4ccccc4C3)nc3ccccc32)C1 (stereo not given)	.	.	.	.	.	.
O=[N+]([O-])c1ccccc1/C=N/N1CCN(c2ccccn2)CC1	.	.	.	.	15µM	.
COc1ccc(N=Nc2ccc(O)c3ncccc23)cc1	4.61µM	.	?	?	.	.
O=C(NC(=S)Nc1ccc(N2CCCCC2)cc1)c1cccs1	4µM	.	1.3µM	?	.	?
Cc1ccc(Cn2c(-c3nonc3N)nc3ccccc32)cc1	.	.	.	.	.	.
CCOC(=O)C1=C(C)NC(C)=C(C(=O)OCC)C1c1ccc(OC)c(OC)c1	.	.	.	/	.	/
Cc1cc(C)n(-c2nc(NCCCN(C)C)c3c4c(sc3n2)COC(C)(C)C4)n1	.	.	.	.[9.22 µM]	.	.
COc1cc(OC)c2c(-c3cccc(-c4ccc(NC(C)=O)cc4)c3)cc(=O)oc2c1	0.92µM	.	0.517µM	9.2µM	.	?
Cc1csc(NC(=O)CSc2ccc(-c3ccccc3)nn2)n1	.	.	.	.	23µM	.
Cc1ccc(NC(=S)N/N=C2\CC(C)(C)Oc3ccc(O)cc32)cc1	.	.	.	.	.	21µM
Cc1ccc(O)c(C(=O)CC(=O)c2ccc(C(C)(C)C)cc2)c1	.	?	.	.	.	?
CCOC(=O)Nc1cc(=O)c2ccccc2o1	?	?	8.91µM	?	?	?
COc1ccc(-c2nnc3n2N=C(C)CS3)cc1	.	.	.	.	.	.
Cc1[nH]n(-c2ccccc2)c(=O)c1/C=N/O	?	.	?	?	.	?
O=C(COc1ccc(Cl)cc1Br)NCC(c1ccco1)N1CCCC1 (stereo not given)	.	.	.	.	5.8µM	.
Cc1ccc2nc3c(cc(C(=O)NCC4CCCO4)c(=N)n3CCCOC(C)C)c(=O)n2c1 (stereo not given)	.	.	.	?	.	?
Cc1ccc(Cc2cnc(NC(=O)c3ccco3)s2)cc1	.	.	.	.	18µM	.
OC(c1cccc(CN2CCCCC2)c1)c1ncc(-c2cccc(C(F)(F)F)c2)[nH]1 (stereo not given)	?	.	21µM	/	.	/
CN1CCN(c2ccc(NC(=O)CSc3nnnn3-c3ccccc3Cl)cc2)CC1	.	.	.	20.6µM	.	?
NC1=NCC(O)=C1c1nc2ccccc2[nH]1	.	.	.	.	.	.
COc1cc([C@@H]2c3cc4c(cc3[C@@H](O[C@@H]3O[C@@H]5CO[C@@H](C)O[C@H]5[C@H](O)[C@H]3O)[C@H]3COC(=O)[C@H]23)OCO4)cc(OC)c1O	?	16µM	.	2.3µM	.	?
Cc1c(C(=O)Nc2cccc(C(F)(F)F)c2)sc2nc3n(c(=O)c12)CCC3	/	?	/	/	.	/
O=C(N/N=C/c1cc(Cl)ccc1O)c1ccccc1Br	9.2µM	?	?	6.5µM	?	.
SMILES	HT1080 IDH1KD tx	KB-3-1 cytotox	HT1080-NT tox	SW480 rereplic	KB-V1 cytotox	MCF10A rerep
COc1ccc(NC(=O)CCNS(=O)(=O)c2ccc(Cl)c([N+](=O)[O-])c2)cc1S(N)(=O)=O	.	.	.	.	.	.
O=C(Nc1ncccc1O)c1cccc(S(=O)(=O)N2CCCC2)c1	.	.	.	.	.	.
O=C(Nc1ccc(C(F)(F)F)cc1)c1cccnc1N1CCOCC1	?	.	.	.	16µM	.
Cc1noc(C)c1COc1ccc(C(=O)OCC(=O)OC(C)(C)C)cc1	.	.	.	.	.	.
Cc1ccc(NC(=O)CN2C(=O)C3(SCC(=O)N3c3ccc(F)c(F)c3)c3ccccc32)c(C)c1 (stereo not given)	/	.	/	/	.	/
CCC(=O)n1nc(-c2cccnc2)nc1NCc1ccccc1	4.61µM	?	.	.	.	.
Cc1cc(=O)n(-c2ccc(C(=O)O)cc2)[nH]1	.	.	.	.	.	.
COC(=O)c1ccc(NC(=O)Nc2ccc(F)cc2)cc1	.	.	.	.	.	?
O=C1CN(C(=O)c2ccccc2)c2ccccc2N1	.	.	.	.	.	.
O=c1c2cn[nH]c2nc(SCc2ccc3c(c2)OCCO3)n1-c1ccccc1	21µM	?	?	?	?	.
CC(C)CNC(=O)C1(C)CCCN1C(=O)c1cc2ccccc2s1 (stereo not given)	.	.	.	/	.	/
CCc1cc2c(=O)c(-c3cscn3)coc2cc1O	?	.	?	.	.	.
Cc1cc(NC(=O)CSc2nc(C(C)C)nc3ccccc23)no1	16.4µM	?	?	?	?	25.9µM
COc1ccccc1-n1nnnc1SCC(=O)Nc1oc(C)c2c(C)n[nH]c(=O)c12	.	.	.	20.6µM	.	.
CN1CCN(CCNC(=O)c2ccc3nc(-c4ccc(F)cc4)c(-c4ccc(F)cc4)nc3c2)CC1	23µM	.	18µM	?	.	?
COc1ccc(-n2nc(C(=O)NCC(=O)N3CCN(c4cccc(Cl)c4)CC3)c3ccccc3c2=O)c(OC)c1	.	.	.	.	12µM	.
CN(C)c1c(N)[nH]c2c(c1=O)c(=O)n(C)c(=O)n2C	.	.	.	?	.	.
Cc1nn(CC(=O)N2CCN(C34CC5CC(CC(C5)C3)C4)CC2)c(C)c1[N+](=O)[O-]	.	.	.	.	.	.
COc1ccc(NC(=O)c2cccs2)cn1	.	.	?	.	?	.
CCc1ccc2nc(N(CCCN(C)C)C(=O)c3ccc(S(=O)(=O)N4CCc5ccccc5C4)cc3)sc2c1	13µM	.	?	?	.	?
O=C(Nc1ccc(S(=O)(=O)N2CCOCC2)cc1)c1ccc([N+](=O)[O-])o1	8.2µM	?	18.4µM	.	?	?
O=C(NC(c1cccnc1)C(F)(F)F)c1cc(COc2ccc3c(c2)CCCC3)on1 (stereo not given)	.	20.6µM	.	?	?	?
CC(C)(C)OC(=O)[C@H](Cc1ccccc1)NC(=O)c1nc[nH]c1C(=O)NC1CCN(C(=O)OC(C)(C)C)CC1	?	?	?	.	?	.
Cc1ccc2c(c1)nnn2C1CCN(S(=O)(=O)c2ccc(C(=O)N3CC(C)CC(C)C3)cc2)CC1 (stereo not given)	.	16µM	.	.	?	.
COc1ccc(/C=C/C(=O)N(C)C2(C)CCS(=O)(=O)C2)cc1 (stereo not given)	.	.	.	23µM	.	.
Clc1ccc(-c2csc(Nc3ccccc3)[n+]2Cc2ccco2)c(Cl)c1	?	?	.	.	?	?
O=C(CN1C(=O)C2(SCC(=O)N2c2cccc(F)c2)c2ccccc21)NCc1ccccc1Cl (stereo not given)	/	.	/	/	6.51µM	/
COc1ccc(C(=O)N(C)c2ccccc2C(=O)NCCc2ccccc2)cc1	?	2.9µM	.	.	5.8µM	.
